IDE cell inh: cellular human IDE inhibition | HEK cells, FAbetaB cleavage, fluorescence polarization | inhibition, % at 5.59 µM | 320,000 tested, 0.41% active | AID 434962;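 active means percent inhibition above the average of all tested compounds plus 3 SD, set per screening campaign, cut at about 16% in these data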;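 further: IDE supplied by intact live HEK cells; FP after avidin binding of uncleaved biotin substrate so inhibition keeps polarization high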
Target sequence (P14735 whole entry, looked up): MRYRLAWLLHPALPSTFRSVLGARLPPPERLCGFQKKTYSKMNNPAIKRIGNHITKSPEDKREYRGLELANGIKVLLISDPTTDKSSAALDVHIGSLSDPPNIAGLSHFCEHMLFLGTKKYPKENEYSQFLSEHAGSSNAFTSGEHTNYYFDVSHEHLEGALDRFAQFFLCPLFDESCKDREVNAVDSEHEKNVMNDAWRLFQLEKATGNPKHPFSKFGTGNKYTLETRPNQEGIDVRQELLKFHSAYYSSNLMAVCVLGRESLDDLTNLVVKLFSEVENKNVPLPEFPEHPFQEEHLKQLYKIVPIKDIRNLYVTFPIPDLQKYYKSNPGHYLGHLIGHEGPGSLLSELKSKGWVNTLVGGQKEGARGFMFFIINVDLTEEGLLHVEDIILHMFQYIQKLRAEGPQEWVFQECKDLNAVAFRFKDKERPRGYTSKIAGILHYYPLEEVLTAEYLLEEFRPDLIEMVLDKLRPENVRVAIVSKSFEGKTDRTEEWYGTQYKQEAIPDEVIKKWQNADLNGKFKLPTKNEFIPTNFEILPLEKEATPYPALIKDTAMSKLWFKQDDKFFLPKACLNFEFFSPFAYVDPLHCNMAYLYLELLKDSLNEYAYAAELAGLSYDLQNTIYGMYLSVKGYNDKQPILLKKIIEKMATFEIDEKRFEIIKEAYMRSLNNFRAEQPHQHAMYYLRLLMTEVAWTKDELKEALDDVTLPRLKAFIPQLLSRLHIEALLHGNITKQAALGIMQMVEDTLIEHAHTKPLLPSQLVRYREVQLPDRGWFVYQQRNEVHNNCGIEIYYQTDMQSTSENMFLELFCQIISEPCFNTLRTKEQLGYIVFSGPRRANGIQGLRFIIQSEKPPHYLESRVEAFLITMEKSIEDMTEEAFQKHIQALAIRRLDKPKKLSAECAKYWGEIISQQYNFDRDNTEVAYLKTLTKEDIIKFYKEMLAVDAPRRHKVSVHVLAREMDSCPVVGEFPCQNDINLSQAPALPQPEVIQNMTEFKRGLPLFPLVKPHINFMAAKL
Mot1-301 SUMO: blocks SUMOylation pathway, rescuing yeast Mot1-301 growth; growth rescue, % at 18.8 µM; 320,000 tested, 1% active; S. cerevisiae Mot1-301 growth rescue, ATP luminescence, 38.5C; percent above DMSO median, 100 means doubled; AID 2716;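 active means every valid replicate shows activation above 250% relative to neutral control wells; inactive means the rest, any valid replicate at or below 250%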
LANA-H2A inh: blocks KSHV LANA binding to histone H2A/H2B. Q9QR71. cell-free LANA-H2A/H2B peptide, fluorescence polarization. inhibition, % (no concentration beside the values). 320,000 tested, 0.6% active; in the data active means inhibition mostly above about 10%, no sharp cut-off; inactive means mostly below about 6.7%
HDAC3 inh: blocks human histone deacetylase 3; O15379; recombinant HDAC3, fluorogenic peptide/trypsin coupled, fluorescence; inhibition, % at 8.3 µM; 320,000 tested, 0.15% active; in the data active means inhibition above about 26%, passing the limit was not always enough; inconclusive means no clear call, values can overlap the other calls
IDE act: activators of human insulin-degrading enzyme in cells. P14735. HEK cells, FAbeta-B cleavage, fluorescence polarization; 0% vehicle, 100% cell-free pure enzyme wells. activation, % at 5.96 µM. 340,000 tested, 0.073% active. AID 493087;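 active means activation above the mean of all tested compounds plus 3 SD, set per screening campaign, cut at about 17% in these data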
Of the large screens only hits and unclear results are named; the others gave an inactive call; ! = not active in a repeat. The list is not random: actives were taken first. Their share in the collection is about 2.1%.

CCc1ccc(-c2nc(CS(=O)CC(=O)O)c(C)o2)cc1 (stereo not given)	IDE act 17.9
CCc1ccccc1-n1ncc(C(=O)Nc2ccc(OC)cc2)c1C	none (no result: IDE cell inh, Mot1-301 SUMO, LANA-H2A inh, HDAC3 inh)
Cc1noc(C)c1C(=O)Nc1ccccc1N1CCCC1	none
Cc1onc(-c2c(F)cccc2Cl)c1C(=O)OCC(=O)c1c[nH]c2ccccc12	LANA-H2A inh 29
O=C1NC2CCCCC2C(=O)N1OS(=O)(=O)c1ccccc1 (stereo not given)	none (no result: IDE cell inh, Mot1-301 SUMO, LANA-H2A inh, HDAC3 inh)
CC1=NN(C(=O)c2ccc(Cl)cc2)C(O)(c2ccccc2)C1 (stereo not given)	LANA-H2A inh 9.9
CCN(Cc1ccncc1)Cc1nc(-c2ccc(C(=O)OC)cc2)no1	LANA-H2A inh 9.6
COc1ccc(OC)c(C(O)c2nc3ccccc3n2C(C)C)c1 (stereo not given)	Mot1-301 SUMO 304
CCc1noc(C)c1C(=O)N1CCN(S(=O)(=O)c2c(C)cc(C)cc2C)CC1	none
CCOc1ccc(Nc2nc(Cc3nnc(SCC(N)=O)o3)cs2)cc1	none
O=S(=O)(c1cnc[nH]1)N1CCN(c2ccc(Cl)cc2)CC1	none
C/C(=N\NC(=O)CSc1nc(C)cc(C)n1)c1cccs1	LANA-H2A inh 25
CCOc1ccc(CCNC(=O)C2CCCN(c3ncnc4c3nc3n4CCCCC3)C2)cc1 (stereo not given)	none
CSc1ccccc1NC(=O)Cn1ccsc1=N	LANA-H2A inh 11
O[C@@H]1CN(Cc2ccccc2Cl)CC[C@H]1N1CCOCC1	none
O=C(NCc1ccncc1)c1nc(-c2ccc(C(F)(F)F)cc2)no1	none
C[N+]1(C)CCC(=C(c2ccccc2)c2ccccc2)CC1	LANA-H2A inh 15
CCN(CC)S(=O)(=O)c1ccc(N2CCOCC2)c(NC(=O)COc2ccc(C#N)cc2)c1	none (no result: Mot1-301 SUMO, LANA-H2A inh, HDAC3 inh)
COc1ccc(C(=O)OCC(=O)Nc2cc(S(=O)(=O)N3CCOCC3)ccc2N2CCCC2)cc1	none
CCc1ccccc1NC(=O)C1CCCN1S(=O)(=O)c1ccc2c(c1)n(C)c(=O)c(=O)n2C (stereo not given)	none
COC(=O)c1cccc(NC(=O)c2cc3ccccc3o2)c1	none
CCOc1ccc(CNc2ccc(CNc3ncn[nH]3)cc2)cc1	Mot1-301 SUMO 342
COc1ccc(-n2nnnc2SCC(=O)Nc2c(C)n[nH]c2C)cc1	none
COC(=O)CSC1=NS(=O)(=O)c2ccccc21	HDAC3 inh 54
CCOc1ccc(/C=C2\CCCc3c2nc2ccccc2c3C(=O)O)cc1OC	LANA-H2A inh 121, IDE act 48
O=S(=O)(Nc1ccc2c(c1)OCO2)c1ccc(F)c(F)c1	LANA-H2A inh 27
CC1CCC(C(=O)NC(C(=O)NCc2ccccn2)C(C)C)CC1 (stereo not given)	Mot1-301 SUMO 344
CC1=NN(C(N)=S)C(=O)C1N=Nc1c(Cl)cc([N+](=O)[O-])cc1Cl (stereo not given)	none
O=c1[nH]c(CO)nc2c1oc1ccccc12	none
COc1cccc(-c2nc3n(n2)C(c2ccc4c(c2)OCO4)C(C(N)=O)=C(C)N3)c1 (stereo not given)	HDAC3 inh 56
CCC1(c2ccccc2)NC(=O)N(CC(=O)NC2CCCCCC2)C1=O (stereo not given)	none
O=C(Nc1ccc(Br)cc1)C1CCCC1	Mot1-301 SUMO 333
COc1cc(-c2nnc(NC(=O)CCS(=O)(=O)c3ccccc3)o2)cc(OC)c1OC	none
COc1ccc2ccccc2c1C(O)c1nccn1C (stereo not given)	LANA-H2A inh 38, IDE act 21
CS(=O)(=O)C1=NSC2=NC(=O)/C(=C\c3cccn3-c3ccc(Cl)cc3)C(=N)N21	LANA-H2A inh 48
CN(C(=O)c1ccc(NC(=O)Cc2ccc(NC(=O)C3CCN(C(=O)c4ccccc4)CC3)cc2)cc1)C1CCCC1	none (no result: IDE cell inh, Mot1-301 SUMO, LANA-H2A inh, HDAC3 inh)
Cc1cc(NCCCn2ccnc2)n2nc(-c3ccc(Cl)cc3)cc2n1	none
C[C@]12CC[C@@H]3c4ccc(O)cc4CC[C@H]3[C@@H]1CCC2=O	LANA-H2A inh 40!
COc1ccc(-c2cc(C(=O)N3CC4(C)CC3CC(C)(C)C4)no2)cc1OC (stereo not given)	Mot1-301 SUMO 879, LANA-H2A inh 55
COCCNC(=S)N(C)C1(c2ccccc2Cl)CCCCC1=O (stereo not given)	IDE act 17
CS(=O)c1ccc(-n2c(=O)n(Cc3ccccc3)c(=O)c3[nH]cnc32)cc1 (stereo not given)	none
O=C(NCCCc1ccncc1)C1CCC(=O)N(Cc2ccc(Cl)cc2)C1 (stereo not given)	none
C=CC[C@H](CC(=O)N(CCO)Cc1ccccc1)C(=O)N[C@@H](COC(=O)[C@@H](CC=C)Cc1ccc(F)cc1)Cc1c[nH]c2ccccc12	HDAC3 inh 39 (no result: LANA-H2A inh)
O=C(O)c1cc(NN=Nc2ccc(Br)cc2)cc([N+](=O)[O-])c1	Mot1-301 SUMO 322
CCOc1ccc(C(=O)Nc2ccc(N3CCN(C(C)=O)CC3)cc2)cc1[N+](=O)[O-]	LANA-H2A inh 18
CCN(CC(=O)Nc1ccc2c(c1)OCCO2)C(=O)c1ccc(CS(C)(=O)=O)cc1	none
COc1ccc(S(=O)(=O)CCC(=O)N2CCN(c3ccc(C(C)=O)cc3)CC2)cc1	LANA-H2A inh 13
Cc1cc2nc(SCC(=O)Nc3ccccc3C(=O)O)[nH]c2cc1C	none
CCCn1c(SCC(=O)Nc2ccc(OCC)cc2)nnc1C(C)C	Mot1-301 SUMO 344
Cn1cc(CN2CCN(c3ccccc3)CC2)c2ccccc21	LANA-H2A inh 13
CC[C@]12c3[nH]c4ccccc4c3CCN1C(=O)C(CC(=O)NC(C)(C)C)C[C@@H]2C(=O)N1CCN(C(=O)C2CC2)CC1 (stereo not given in full)	LANA-H2A inh 183
O=C(CCc1nnc2ccc(NCc3ccco3)nn12)Nc1ccc(F)cc1	HDAC3 inh inconclusive
c1ccc(-n2cc(CN3CCCC(CN4CCCC4)C3)c(-c3ccc4c(c3)OCO4)n2)cc1 (stereo not given)	LANA-H2A inh 21
Cc1ccc(S(=O)(=O)N2CCN(C(=O)n3ccnc3)CC2)cc1	LANA-H2A inh 31
[N-]=[N+]=CC(=O)C(O)(c1ccccc1)C(Cl)c1ccccc1 (stereo not given)	Mot1-301 SUMO 301.5 (no result: IDE act)
CCN(CC)S(=O)(=O)c1ccc2oc(SCC(=O)Nc3cc(C)on3)nc2c1	LANA-H2A inh 99
COc1ccc2oc(C(=O)OCC(=O)NCCc3ccc(S(N)(=O)=O)cc3)c(C)c2c1	none
c1ccc(-c2ccccc2OCCCN2CCCC2)cc1	none
O=C(COc1ccc(S(=O)(=O)N2CCOCC2)cc1)N1CCc2ccccc2C1	none
CC(C)C(NC(=O)C1CCCCC1)C(=O)NCc1ccccn1 (stereo not given)	none
CC(=O)N1CC=C2C(C#N)=C(N)C(C#N)(C#N)[C@H](c3ccoc3)[C@H]2C1	none
CN(C)/C=C(\C=O)c1ncc(C(F)(F)F)cc1Cl	Mot1-301 SUMO 905
O=C(OCC1CCNCC1)c1ccc(F)cc1	none (no result: IDE cell inh, Mot1-301 SUMO, LANA-H2A inh, HDAC3 inh)
